Assay outcomes (PubChem)
In the library only some 2% were active in any assay of this set; here they are far more common.
CHO-K1 Ca antag: M1 antagonist counterscreen hit in parental CHO-K1 cells | ATP-induced calcium, Fluo-8 fluorescence | inhibition, % at 3 µM | 360,000 compounds, 0.6% hits;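 active means inhibition above a per-plate cutoff, the plate's mean sample inhibition plus 3 SD, cut at about 24% in these data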;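 further: 0% = DMSO plus EC80 ATP and 100% = DMSO alone without ATP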
M1 ag parental: counter-screen for M1 agonists: effect in parental CHO-K1 cells; Fluo-8 calcium fluorescence; scaled to maximal ATP response, vehicle zero; activation, % at 3 µM; 360,000 compounds, 0.48% hits; AID 602248, 2012; in the data active means activation above about 15%;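 further: untransfected CHO-K1 host cells lacking M1 receptor as counterscreen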
M1 PAM parental: nonselective calcium activators in parental CHO-K1 cells, primary screen, counter-screen for M1 PAM project, cell-based, Fluo-8 calcium fluorescence, full deck, 1536-well | AID 602247, 2012 | activation, % at 3 µM | 360,000 compounds, 0.02% hits | ATP EC20; 0% at ATP EC20, 100% at ATP max;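 active means activation above the run cutoff, the mean activation of all test compounds plus 3 SD, cut at about 40% in these data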;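 further: peak over basal fluorescence ratio in a 140 s read after ATP addition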
CHRM4 agonist: human M4 muscarinic receptor agonists, primary screen, CHO-K1 cells, Fluo-8 calcium fluorescence | Muscarinic acetylcholine receptor M4 (Homo sapiens), P08173 | CHO-K1 hM4/Gqi5; vehicle 0%, full acetylcholine response 100% | activation, % at 3 µM | 360,000 compounds, 0.14% hits | AID 624127, 2012;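 active means activation above the run mean over all test wells plus 3 SD, cut at about 32% in these data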;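 further: peak over basal fluorescence ratio per well then scaled between controls; 0% = DMSO wells and 100% = acetylcholine at EC100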
Target sequence (P08173 whole entry, looked up): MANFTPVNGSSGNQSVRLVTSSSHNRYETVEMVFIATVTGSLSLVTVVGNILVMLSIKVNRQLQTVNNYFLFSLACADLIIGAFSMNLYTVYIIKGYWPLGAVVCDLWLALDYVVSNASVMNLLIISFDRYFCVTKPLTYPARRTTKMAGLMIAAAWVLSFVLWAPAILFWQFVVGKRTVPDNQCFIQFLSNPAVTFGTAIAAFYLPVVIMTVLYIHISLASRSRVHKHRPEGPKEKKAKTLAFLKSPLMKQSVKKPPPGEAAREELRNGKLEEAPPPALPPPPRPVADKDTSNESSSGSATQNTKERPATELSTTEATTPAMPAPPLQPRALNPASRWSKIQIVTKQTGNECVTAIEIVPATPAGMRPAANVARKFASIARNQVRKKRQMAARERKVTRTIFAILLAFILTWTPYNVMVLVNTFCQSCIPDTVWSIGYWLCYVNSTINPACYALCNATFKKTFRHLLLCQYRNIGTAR
M4 antag: human M4 muscarinic receptor antagonists, primary screen, CHO cells, Fluo-8 calcium fluorescence. Muscarinic acetylcholine receptor M4 (Homo sapiens), P08173. CHO-hM4 cells, ACh EC80. inhibition, % at 3 µM. 360,000 compounds, 0.73% hits;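 active means inhibition above its plate's cutoff, the mean inhibition of sample wells plus 3 SD, cut at about 27% in these data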;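 further: 0% = acetylcholine EC80 with DMSO and 100% = DMSO without agonist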
M4 PAM: human M4 muscarinic receptor positive allosteric modulators, primary screen, CHO-K1 cells, Fluo-8 calcium fluorescence. 360,000 compounds, 0.4% hits. AID 624126, 2012. activation, % at 3 µM. CHO-K1 hM4/Gqi5, ACh EC20; 0% = ACh EC20, 100% = maximal ACh. Muscarinic acetylcholine receptor M4 (Homo sapiens), P08173;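 active means activation above its plate's cutoff, the mean activation of sample wells plus 3 SD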
* = called active by the depositor.

SMILES	CHO-K1 Ca antag	M1 ag parental	M1 PAM parental	CHRM4 agonist	M4 antag	M4 PAM
OCCN1CCN(c2ncnc3c2ncn3[C@H]2CN(Cc3cccnc3)C[C@@H](CO)O2)CC1	27*	0	-11	0	-21	4
COc1ccc(-n2c(Cc3cccn3C)nnc2SCC(=O)Nc2cccc(OC)c2)cc1	6	0	2	-1	-5	18*
CCOC(=O)C1(Cc2ccccc2)CCN(Cc2cccc(OC)c2O)CC1	-9	5	13	7	-6	-5
CCCCOc1cc(NCc2ccccc2)c2ncn(C(C)C)c2c1	-9	10	0	11	-23	29*
Cc1ccc2cc(CN(Cc3cccs3)Cc3nnnn3CC3CCCO3)c(=O)[nH]c2c1 (centres undefined)	-22	3	22	9	-8	4
COc1ccccc1CC(=O)N1CCOCC1	-10	1	22	1	-9	1
CCC1CCCCN1S(=O)(=O)c1ccc(S(=O)(=O)N(Cc2cccs2)C2CC2)cc1 (centres undefined)	-10	2	5	5	45*	-18
COc1ccc(C(CC(=O)Nc2nccs2)n2cccc2)cc1 (centres undefined)	8	1	-9	3	-8	10
CCN(C(=O)CN1C(=O)S/C(=C\C=C\c2ccccc2)C1=O)C1CCS(=O)(=O)C1 (centres undefined)	-2	6	-1	7	2	1
CS(=O)(=O)Nc1ccc(C(=O)N2CCCCC2)cc1	0	0	-3	3	-3	23*
O=C(CN1C(=O)C2CC=CCC2C1=O)Nc1ccc(OC(F)(F)F)cc1 (centres undefined)	-18	0	14	1	-15	7
CNc1cncc(-c2cccc(OC)c2F)n1	-19	0	27	0	-10	4
C[C@H](CO)N1C[C@H](C)[C@@H](CN(C)Cc2ccccc2)Oc2c(NC(=O)Cc3ccccc3)cccc2C1=O	-19	6	-2	20	16	-6
O=C(COC(=O)c1cc(-c2cccc(Br)c2)nc2ccccc12)NCC1CCCO1 (centres undefined)	28*	0	-14	2	-8	-4
COc1ccccc1C(CNC(=O)c1cccc(S(=O)(=O)Nc2ccc(C)cc2)c1)N(C)C (centres undefined)	-8	1	-4	0	32*	-14
CCOC(=O)C1CCN(c2ncnc3c(C)csc23)CC1	17	15*	-26	22	35*	-46
Cc1ccc(NC(=O)c2ccc3nc[nH]c3c2)cc1C	2	18*	-1	2	10	-3
Cc1cccc(C(=O)NNC(=S)NC(=O)c2cccs2)c1	20	85*	-12	129*	-5	-18
CCc1nc2ccc(C(=O)Nc3ccc(C(N)=O)cc3)cn2c1N(CCC(C)C)CCN(C)C	-3	0	7	0	-6	-2
COc1cc(Cl)c(C)cc1NC(=O)c1ccccc1NC(=O)CN1CCOCC1	-9	3	13	6	-9	-2
O=C1OC(C(=O)Nc2ccccc2)Cc2ccccc21 (centres undefined)	-16	1	12	1	-1	12
Cc1cccc(C)c1NC(=O)c1cc(S(=O)(=O)N2CCc3ccccc32)cn1C	2	1	0	2	0	-2
Cc1ccc(C2N(c3ccccc3)C(=S)N3CCCN23)cc1 (centres undefined)	-4	0	3	0	48*	-14
Cc1ccc(CNC(=O)Cn2c(=O)n(-c3ccccc3)c(=O)c3sccc32)cc1	-2	-1	-4	0	0	29
O=C(Cc1ccccc1Cl)c1ccccc1	-11	0	-9	1	-15	27*
SMILES	CHO-K1 Ca antag	M1 ag parental	M1 PAM parental	CHRM4 agonist	M4 antag	M4 PAM
CCCCOC(=O)CSc1nc(N)c(C#N)c(-c2ccc(OCC)cc2)c1C#N	27*	0	-5	0	9	-4
CC(C)c1ccc(C(=O)OCC(=O)NC2CCCC2)cc1	6	1	-5	3	11	-4
C=CCn1c(C)cc(C(=O)COc2ccc(C)nc2[N+](=O)[O-])c1C	9	17*	-2	8	-11	-1
CCNc1nc(NCC)nc(N(C#N)C(C)C)n1	-15	1	14	0	5	3
O=C(NCc1ccccc1)C(c1ccncc1)N(C(=O)c1csnn1)c1ccccc1F (centres undefined)	-8	-1	6	0	-7	2
CCCCOC(=O)C1CN(c2ccccc2)N=C1C(C)=O (centres undefined)	-10	0	24	1	-18	-1
COc1ccc(S(=O)(=O)N(C)C[C@H]2OCCCC[C@H](C)Oc3ccc(NC(=O)Nc4ccc(F)cc4)cc3C(=O)N([C@H](C)CO)C[C@H]2C)cc1	-21	0	27	1	-8	10
COc1ccc(-c2cc(=O)c3ccc(O)cc3o2)cc1OC	-6	0	9	2	5	-5
CC(/C=N/NC(=O)c1nnn(-c2nonc2N)c1C(C)C)=C\c1ccco1	-6	1	-5	2	8	17*
Nc1nonc1-n1nnc(C(=O)N/N=C/c2cccnc2)c1CSc1ccccc1	6	7	-3	22	-9	-8
Cc1ccccc1OCC(=O)N(Cc1ccco1)c1c(N)n(Cc2ccccc2)c(=O)[nH]c1=O	-4	0	-12	1	9	-2
O=C(N/N=C/c1cc(Br)cc(Br)c1O)c1cccc(N2CCCC2=O)c1	34*	-1	1	1	3	3
Cc1ccc(S(=O)(=O)N2CCC(C(=O)N/N=C/c3ccncc3)CC2)cc1	24*	-1	-8	0	-3	-9
O=C(N/N=C/c1ccco1)C1CC1(c1ccccc1)c1ccccc1 (centres undefined)	-8	0	10	-1	28*	11
CN(CC(=O)N1CCCCCC1)S(=O)(=O)c1ccccc1	2	1	-3	0	5	-2
COc1cc(C(=O)NC(=S)Nc2ccc3ccccc3c2)cc(OC)c1OC	-2	0	-10	1	-8	0
COc1cccc(CN(C)C(=O)C2CCC(=O)N(Cc3cccc(F)c3)C2)c1 (centres undefined)	4	1	-11	2	-7	12
O=C(NCCCN1CCOCC1)c1ccc(Cl)c([N+](=O)[O-])c1	-4	0	18	1	1	-3
COc1ccc(C(=O)Nc2ccc(Oc3ncnc4sc(-c5ccccc5)cc34)cc2)cc1OC	-14	16*	15	1	2	0
